Key:
Experiment in all cases: log2 ratio of Biotin-Ahx-Ub-VS probe labelling (fragment/DMSO); higher = less target engagement (more negative = stronger competition), active = hit call of the paper (q ≤ 0.05, log2 ratio ≤ -1)
Settings in all cases: compound concentration: 200 uM; treatment time: 3 h
USP42 = molecular target: T1, USP42 (UniProt Q9H9J4)
T1 sequence (whole entry): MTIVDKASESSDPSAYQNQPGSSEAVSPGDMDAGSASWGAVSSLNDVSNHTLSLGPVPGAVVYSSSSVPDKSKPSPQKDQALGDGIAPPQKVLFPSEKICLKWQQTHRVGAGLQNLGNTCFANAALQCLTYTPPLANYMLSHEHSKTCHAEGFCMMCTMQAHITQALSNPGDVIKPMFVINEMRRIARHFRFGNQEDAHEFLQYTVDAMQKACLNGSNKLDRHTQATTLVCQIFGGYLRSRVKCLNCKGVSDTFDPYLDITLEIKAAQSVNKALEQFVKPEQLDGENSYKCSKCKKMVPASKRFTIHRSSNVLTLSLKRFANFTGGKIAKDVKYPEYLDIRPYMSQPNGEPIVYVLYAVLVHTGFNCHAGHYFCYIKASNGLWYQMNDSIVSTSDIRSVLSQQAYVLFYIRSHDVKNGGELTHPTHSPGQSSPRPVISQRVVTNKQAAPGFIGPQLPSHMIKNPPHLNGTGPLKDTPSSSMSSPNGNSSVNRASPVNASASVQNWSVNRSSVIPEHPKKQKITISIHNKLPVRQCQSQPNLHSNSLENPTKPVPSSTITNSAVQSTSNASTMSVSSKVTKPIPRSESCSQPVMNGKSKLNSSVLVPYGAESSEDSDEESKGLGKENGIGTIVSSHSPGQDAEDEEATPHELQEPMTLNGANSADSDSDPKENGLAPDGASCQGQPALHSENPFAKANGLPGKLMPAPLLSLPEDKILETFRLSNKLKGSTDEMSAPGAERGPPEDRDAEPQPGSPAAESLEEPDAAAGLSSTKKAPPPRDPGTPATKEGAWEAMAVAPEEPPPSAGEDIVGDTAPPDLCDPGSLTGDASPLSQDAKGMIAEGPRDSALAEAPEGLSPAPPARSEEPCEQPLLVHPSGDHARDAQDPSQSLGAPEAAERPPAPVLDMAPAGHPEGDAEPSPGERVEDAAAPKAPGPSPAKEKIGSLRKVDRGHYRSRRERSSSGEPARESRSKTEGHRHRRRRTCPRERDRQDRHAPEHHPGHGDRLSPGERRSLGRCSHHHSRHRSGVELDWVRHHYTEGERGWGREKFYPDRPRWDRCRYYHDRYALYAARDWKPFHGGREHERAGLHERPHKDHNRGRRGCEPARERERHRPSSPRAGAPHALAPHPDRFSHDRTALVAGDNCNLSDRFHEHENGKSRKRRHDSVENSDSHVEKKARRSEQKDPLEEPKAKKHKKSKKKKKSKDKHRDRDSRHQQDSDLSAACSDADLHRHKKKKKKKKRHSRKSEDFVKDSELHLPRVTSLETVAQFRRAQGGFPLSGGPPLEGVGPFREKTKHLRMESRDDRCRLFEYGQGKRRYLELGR
Summary of the method: (§1)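 Labelled DUBs from HEK293T lysate were NeutrAvidin-enriched, digested with LysC and trypsin, and run by diaPASEF LC-MS/MS. Before that, each 495 µg sample in Tris/CHAPS/IGEPAL buffer with protease inhibitors was treated in triplicate with fragment at 200 µM or vehicle for 3 h, then with Biotin-Ahx-Ub-VS at 0.5 µM final for 1 h. Values are average log2 ratios of fragment over vehicle by unpaired t-test, based on global-median-normalised Spectronaut label-free quantities from proteins with ≥2 unique peptides.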

USP46 = USP46 (UniProt P62068)
USP46, sequence (P62068 whole entry): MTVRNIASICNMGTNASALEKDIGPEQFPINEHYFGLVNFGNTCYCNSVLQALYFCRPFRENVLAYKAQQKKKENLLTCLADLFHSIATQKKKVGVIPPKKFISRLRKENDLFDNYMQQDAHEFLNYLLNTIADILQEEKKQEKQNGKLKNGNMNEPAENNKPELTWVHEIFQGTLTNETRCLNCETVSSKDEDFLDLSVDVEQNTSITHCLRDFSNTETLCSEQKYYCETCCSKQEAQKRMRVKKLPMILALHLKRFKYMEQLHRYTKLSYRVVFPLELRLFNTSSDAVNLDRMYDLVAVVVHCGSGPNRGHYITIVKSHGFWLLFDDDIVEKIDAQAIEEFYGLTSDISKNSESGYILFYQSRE
Summary of the method: as §1

USP47 = molecular target: T2, USP47 (UniProt Q96K76)
T2 sequence (whole entry): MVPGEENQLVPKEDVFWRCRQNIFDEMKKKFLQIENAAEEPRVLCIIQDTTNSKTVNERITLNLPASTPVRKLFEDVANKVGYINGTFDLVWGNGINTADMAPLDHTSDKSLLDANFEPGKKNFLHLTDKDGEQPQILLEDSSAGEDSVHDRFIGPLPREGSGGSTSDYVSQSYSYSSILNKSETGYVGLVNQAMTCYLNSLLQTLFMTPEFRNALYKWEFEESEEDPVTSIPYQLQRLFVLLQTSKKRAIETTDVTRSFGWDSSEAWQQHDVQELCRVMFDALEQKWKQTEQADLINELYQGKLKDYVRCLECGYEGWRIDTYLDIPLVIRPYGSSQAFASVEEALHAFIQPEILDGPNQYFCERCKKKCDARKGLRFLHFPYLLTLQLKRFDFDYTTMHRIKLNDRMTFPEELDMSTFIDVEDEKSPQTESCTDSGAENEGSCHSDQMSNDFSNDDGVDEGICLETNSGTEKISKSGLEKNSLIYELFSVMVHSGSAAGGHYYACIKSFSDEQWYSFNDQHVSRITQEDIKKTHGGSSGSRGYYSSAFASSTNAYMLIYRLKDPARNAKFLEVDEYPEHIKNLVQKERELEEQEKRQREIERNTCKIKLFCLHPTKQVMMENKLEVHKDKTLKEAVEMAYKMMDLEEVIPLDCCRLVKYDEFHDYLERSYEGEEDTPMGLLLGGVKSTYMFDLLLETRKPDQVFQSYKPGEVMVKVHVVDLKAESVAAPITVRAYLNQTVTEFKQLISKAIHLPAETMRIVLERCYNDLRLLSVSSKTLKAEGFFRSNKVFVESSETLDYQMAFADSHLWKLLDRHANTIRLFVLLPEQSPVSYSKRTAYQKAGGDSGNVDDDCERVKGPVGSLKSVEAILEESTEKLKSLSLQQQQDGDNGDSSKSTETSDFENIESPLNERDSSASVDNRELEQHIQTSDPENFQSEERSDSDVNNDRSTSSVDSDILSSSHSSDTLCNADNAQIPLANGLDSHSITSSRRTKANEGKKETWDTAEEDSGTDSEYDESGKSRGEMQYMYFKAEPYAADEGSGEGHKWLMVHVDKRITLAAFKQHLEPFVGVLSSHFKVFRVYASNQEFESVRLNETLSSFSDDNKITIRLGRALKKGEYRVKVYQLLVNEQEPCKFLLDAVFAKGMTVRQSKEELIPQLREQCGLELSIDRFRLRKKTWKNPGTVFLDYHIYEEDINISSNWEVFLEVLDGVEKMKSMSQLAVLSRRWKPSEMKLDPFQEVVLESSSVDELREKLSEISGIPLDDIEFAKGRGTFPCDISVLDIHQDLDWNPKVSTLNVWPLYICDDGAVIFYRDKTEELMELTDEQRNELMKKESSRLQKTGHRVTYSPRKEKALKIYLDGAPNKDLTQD
Summary of the method: as §1

USP48 = molecular target: T3, USP48 (UniProt Q86UV5)
T3 sequence (whole entry): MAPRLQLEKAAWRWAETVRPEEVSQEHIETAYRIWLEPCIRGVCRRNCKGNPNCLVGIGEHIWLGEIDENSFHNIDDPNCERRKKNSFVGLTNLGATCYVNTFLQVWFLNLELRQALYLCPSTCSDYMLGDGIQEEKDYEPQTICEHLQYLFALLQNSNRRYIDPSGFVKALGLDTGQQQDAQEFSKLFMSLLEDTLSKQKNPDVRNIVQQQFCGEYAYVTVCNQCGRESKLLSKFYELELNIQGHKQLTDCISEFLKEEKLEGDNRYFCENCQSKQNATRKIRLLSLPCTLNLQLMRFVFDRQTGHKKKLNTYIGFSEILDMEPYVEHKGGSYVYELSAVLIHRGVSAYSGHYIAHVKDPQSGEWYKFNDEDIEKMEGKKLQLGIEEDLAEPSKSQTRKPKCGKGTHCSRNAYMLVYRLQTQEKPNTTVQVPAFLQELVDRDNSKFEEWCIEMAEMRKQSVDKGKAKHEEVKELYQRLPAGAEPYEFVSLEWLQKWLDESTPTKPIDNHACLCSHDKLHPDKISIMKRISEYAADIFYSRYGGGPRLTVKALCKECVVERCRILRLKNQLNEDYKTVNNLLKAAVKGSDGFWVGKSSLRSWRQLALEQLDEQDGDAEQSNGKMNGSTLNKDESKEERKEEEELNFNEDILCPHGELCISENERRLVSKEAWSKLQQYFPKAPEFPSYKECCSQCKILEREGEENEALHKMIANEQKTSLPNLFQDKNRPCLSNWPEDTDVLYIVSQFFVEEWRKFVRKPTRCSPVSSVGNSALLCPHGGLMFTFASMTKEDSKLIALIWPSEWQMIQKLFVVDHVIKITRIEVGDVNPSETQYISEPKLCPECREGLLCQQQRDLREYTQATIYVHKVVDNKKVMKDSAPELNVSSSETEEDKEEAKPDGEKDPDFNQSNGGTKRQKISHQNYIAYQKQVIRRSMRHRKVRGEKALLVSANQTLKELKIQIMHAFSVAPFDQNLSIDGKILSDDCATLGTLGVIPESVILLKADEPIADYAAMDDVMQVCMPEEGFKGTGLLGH
Summary of the method: as §1

USP5 = molecular target: T4, USP5 (UniProt P45974)
T4 sequence (whole entry): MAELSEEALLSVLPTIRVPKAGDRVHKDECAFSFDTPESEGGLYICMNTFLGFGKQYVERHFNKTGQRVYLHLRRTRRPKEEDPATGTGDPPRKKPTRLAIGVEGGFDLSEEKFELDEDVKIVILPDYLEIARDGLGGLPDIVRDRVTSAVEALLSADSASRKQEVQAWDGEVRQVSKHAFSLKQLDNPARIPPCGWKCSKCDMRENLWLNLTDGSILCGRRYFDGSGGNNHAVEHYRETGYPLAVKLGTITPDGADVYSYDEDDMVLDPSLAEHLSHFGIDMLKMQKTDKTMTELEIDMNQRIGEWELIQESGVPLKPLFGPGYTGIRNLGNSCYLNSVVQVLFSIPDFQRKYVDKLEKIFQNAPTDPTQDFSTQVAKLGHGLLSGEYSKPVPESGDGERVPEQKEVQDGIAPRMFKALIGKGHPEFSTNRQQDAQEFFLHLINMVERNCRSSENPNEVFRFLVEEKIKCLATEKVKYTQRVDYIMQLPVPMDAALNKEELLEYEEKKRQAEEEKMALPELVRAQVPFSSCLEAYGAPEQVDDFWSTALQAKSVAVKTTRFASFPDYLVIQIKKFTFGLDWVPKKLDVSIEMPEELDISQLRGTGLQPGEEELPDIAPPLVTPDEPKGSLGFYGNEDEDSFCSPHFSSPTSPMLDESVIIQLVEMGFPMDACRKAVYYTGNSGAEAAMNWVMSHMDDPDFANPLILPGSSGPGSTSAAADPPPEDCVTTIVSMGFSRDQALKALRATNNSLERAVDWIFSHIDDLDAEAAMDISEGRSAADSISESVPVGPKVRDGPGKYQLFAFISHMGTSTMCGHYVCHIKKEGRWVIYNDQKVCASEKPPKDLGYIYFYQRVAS
Summary of the method: as §1

USP54 = USP54 (UniProt Q70EL1)
USP54, sequence (Q70EL1 whole entry): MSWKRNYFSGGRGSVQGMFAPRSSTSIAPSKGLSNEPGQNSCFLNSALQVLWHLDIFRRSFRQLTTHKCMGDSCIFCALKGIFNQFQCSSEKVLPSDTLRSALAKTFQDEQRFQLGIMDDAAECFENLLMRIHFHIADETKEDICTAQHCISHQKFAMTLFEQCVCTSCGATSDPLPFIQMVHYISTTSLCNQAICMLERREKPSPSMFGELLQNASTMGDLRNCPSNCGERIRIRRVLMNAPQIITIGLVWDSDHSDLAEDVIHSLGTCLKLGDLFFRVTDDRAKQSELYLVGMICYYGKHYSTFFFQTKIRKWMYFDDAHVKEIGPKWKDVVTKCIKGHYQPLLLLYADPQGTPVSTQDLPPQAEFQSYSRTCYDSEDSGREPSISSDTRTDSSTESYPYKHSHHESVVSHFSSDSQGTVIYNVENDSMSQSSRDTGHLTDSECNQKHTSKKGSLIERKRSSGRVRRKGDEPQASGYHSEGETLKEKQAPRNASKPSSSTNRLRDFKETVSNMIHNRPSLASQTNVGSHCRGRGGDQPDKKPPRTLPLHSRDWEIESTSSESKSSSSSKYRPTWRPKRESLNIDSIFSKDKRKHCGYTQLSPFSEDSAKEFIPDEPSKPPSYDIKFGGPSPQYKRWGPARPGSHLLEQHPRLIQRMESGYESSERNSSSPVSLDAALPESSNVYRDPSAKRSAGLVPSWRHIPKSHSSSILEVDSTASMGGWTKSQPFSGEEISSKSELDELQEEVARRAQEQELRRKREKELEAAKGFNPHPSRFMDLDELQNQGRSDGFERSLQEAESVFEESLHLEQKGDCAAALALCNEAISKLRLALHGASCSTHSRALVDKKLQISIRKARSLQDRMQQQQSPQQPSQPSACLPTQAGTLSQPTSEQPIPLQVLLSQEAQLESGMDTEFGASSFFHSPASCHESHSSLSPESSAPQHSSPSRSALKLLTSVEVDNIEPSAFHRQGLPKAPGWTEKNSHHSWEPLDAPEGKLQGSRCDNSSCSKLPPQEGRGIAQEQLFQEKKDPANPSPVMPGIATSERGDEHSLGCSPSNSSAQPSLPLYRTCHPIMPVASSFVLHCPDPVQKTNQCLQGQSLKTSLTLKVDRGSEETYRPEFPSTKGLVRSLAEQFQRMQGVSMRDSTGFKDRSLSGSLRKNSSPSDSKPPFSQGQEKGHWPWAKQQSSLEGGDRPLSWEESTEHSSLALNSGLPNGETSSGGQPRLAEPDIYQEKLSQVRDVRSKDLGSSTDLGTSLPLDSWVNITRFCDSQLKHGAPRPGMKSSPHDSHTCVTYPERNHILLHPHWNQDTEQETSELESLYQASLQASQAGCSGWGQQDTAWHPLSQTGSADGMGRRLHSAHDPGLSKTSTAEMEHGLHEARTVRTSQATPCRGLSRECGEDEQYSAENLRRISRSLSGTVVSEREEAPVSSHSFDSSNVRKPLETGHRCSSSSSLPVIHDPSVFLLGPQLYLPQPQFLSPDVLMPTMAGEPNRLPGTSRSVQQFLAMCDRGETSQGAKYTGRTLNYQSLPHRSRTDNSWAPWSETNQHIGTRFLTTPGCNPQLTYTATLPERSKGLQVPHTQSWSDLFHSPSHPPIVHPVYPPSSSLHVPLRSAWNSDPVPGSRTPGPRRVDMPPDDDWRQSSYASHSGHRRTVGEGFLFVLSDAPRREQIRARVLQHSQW
Summary of the method: as §1

USP7 = USP7 (UniProt Q93009)
USP7, sequence (Q93009 whole entry, looked up): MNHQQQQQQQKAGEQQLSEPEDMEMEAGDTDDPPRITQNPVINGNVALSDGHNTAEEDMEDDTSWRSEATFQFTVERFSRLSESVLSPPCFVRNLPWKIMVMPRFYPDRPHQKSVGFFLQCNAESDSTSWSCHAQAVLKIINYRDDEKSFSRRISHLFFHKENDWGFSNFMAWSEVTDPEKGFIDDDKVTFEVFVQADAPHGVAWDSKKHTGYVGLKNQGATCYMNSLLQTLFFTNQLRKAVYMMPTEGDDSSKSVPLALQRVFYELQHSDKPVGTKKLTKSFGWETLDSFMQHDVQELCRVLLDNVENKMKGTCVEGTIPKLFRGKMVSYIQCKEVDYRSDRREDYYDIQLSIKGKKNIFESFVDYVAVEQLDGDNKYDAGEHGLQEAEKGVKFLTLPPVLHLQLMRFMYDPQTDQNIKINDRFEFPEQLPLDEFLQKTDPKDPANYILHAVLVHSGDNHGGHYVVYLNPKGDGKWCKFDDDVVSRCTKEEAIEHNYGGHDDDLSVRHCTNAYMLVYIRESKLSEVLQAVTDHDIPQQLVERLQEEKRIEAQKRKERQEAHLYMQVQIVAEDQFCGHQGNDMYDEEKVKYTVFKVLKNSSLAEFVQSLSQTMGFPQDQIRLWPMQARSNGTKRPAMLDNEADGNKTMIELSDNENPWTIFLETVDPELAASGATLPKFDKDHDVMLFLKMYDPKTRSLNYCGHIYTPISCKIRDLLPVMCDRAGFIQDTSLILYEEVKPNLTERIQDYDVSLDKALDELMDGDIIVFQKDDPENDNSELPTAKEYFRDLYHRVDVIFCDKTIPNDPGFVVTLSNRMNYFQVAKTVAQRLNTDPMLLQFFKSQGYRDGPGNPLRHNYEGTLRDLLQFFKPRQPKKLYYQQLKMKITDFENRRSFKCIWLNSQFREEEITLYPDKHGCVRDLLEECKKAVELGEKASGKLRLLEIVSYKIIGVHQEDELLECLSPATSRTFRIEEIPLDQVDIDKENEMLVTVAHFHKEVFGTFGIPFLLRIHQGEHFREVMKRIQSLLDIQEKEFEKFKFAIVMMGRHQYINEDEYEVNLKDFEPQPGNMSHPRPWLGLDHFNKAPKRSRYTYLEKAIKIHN
Summary of the method: as §1

USP8 = molecular target: T5, USP8 (UniProt P40818)
T5 sequence (whole entry): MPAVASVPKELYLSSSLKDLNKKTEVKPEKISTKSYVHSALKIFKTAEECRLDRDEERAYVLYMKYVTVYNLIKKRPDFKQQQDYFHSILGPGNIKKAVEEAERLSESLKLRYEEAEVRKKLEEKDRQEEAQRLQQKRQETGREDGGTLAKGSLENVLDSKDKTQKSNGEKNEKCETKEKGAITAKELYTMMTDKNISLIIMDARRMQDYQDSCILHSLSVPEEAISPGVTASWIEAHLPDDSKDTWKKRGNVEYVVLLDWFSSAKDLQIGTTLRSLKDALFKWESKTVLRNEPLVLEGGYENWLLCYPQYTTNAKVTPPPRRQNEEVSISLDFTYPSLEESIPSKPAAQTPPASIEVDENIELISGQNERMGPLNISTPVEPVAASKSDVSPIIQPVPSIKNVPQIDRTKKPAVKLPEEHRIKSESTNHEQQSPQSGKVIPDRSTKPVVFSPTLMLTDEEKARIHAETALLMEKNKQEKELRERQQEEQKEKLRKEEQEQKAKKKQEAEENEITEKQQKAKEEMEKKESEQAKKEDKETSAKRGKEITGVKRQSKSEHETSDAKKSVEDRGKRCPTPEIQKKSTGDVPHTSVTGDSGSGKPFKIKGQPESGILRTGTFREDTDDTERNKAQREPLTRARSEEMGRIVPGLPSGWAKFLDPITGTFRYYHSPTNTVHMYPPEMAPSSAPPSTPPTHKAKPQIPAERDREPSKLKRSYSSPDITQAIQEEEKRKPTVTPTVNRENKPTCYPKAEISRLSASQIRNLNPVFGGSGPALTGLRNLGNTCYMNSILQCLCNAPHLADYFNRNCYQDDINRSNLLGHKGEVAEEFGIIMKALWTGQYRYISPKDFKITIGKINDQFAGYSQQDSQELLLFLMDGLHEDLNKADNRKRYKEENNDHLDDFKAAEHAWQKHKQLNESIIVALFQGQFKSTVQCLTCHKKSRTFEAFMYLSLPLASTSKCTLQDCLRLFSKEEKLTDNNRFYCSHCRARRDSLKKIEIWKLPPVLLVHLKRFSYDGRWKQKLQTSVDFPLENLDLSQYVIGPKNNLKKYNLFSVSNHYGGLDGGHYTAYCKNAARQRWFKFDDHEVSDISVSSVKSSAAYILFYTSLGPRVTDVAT
Summary of the method: as §1

USP9X = USP9X (UniProt Q93008)
Summary of the method: as §1

UniProt O00487 = molecular target: UniProt O00487
UniProt O00487, sequence (O00487 whole entry): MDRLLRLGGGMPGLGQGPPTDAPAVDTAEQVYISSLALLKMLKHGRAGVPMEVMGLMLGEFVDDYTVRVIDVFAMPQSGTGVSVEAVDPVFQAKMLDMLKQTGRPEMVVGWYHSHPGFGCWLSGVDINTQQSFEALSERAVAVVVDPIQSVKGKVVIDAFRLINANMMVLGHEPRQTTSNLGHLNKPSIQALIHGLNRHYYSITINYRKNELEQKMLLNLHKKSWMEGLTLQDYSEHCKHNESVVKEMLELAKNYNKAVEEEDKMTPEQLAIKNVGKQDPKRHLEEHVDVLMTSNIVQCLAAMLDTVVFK
Summary of the method: as §1

Measured: log2 ratio of Biotin-Ahx-Ub-VS probe labelling

Cc1c(C#N)c(NC(=O)CCl)n(Cc2ccco2)c1C
inactive: USP42 0.0887 | USP46 -0.16 | USP47 -0.217 | USP48 -0.398 | USP5 -0.329 | USP54 -0.38 | USP7 -0.563 | USP8 -0.000142 | USP9X -0.241 | UniProt O00487 -0.177
